Active and inactive are the calls of the source. Calls come from the whole dose curve. Square brackets hold non-standard residues; d marks the D form. Peptide text beside a SMILES is read from it. pGlu = O=C1CC[C@@H](C(=O)O)N1
% is set by controls: 0 for no effect and ±100 for the full control effect; potency is the fitted concentration of half-maximal effect.

The experiment deals with Muscarinic acetylcholine receptor M1 (Homo sapiens) (UniProt P11229). Put plainly: Cholinergic receptor muscarinic 1 (CHRM1) small molecule agonists, cell-based qHTS assay (AID 1963589). Note: nearly all actives have a fitted effect of over 35% in size. Particulars: CHRM1-CHO cells, agonist mode, calcium flux fluorescence; series mostly up to 76.8 µM; activation: at the top concentration. The text has this: National Center for Advancing Translational Sciences [NCATS]
Sequence of Muscarinic acetylcholine receptor M1 (Homo sapiens) (P11229 whole entry, looked up): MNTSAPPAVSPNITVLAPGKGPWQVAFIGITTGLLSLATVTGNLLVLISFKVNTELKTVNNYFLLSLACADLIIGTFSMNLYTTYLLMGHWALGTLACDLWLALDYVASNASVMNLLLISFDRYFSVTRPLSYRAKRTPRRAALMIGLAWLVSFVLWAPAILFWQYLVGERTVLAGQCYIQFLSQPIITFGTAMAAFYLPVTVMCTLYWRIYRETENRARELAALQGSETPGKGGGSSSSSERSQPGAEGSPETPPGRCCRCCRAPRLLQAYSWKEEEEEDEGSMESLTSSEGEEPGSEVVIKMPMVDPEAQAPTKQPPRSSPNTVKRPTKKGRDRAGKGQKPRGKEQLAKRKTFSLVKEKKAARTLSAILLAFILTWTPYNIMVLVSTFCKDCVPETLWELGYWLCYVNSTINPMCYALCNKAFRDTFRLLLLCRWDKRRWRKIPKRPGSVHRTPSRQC
Division of Preclinical Innovation [DPI]
U.S. Environmental Protection Agency [EPA]
National Institutes of Environmental Health Sciences [NIEHS]
National Toxicology Program [NTP]
U.S. Food and Drug Administration [FDA]
The CHRM1 is a muscarinic receptor. This receptor plays a crucial role in learning and memory processes and has long been identified as a promising therapeutic target for the improvement of cognitive decline in Alzheimer's disease (AD). The CHRM1-CHO cell line stably expressing human muscarinic acetylcholine receptor M1 (CHRM1) can be used for screening agonists and antagonists of interactions between CHRM1 and its ligands. The CHRM1-CHO Calcium Flux Assay is a homogeneous fluorescence-based assay for detecting the intracellular calcium level using FDSS kinetic plate reader system.
CHRM1-CHO cells were dispensed at 1000 cells/3uL/well in 1536-well black-clear bottom plates using a Multidrop Dispenser. After the assay plates were incubated at a 37 C/5% CO2 incubator for 18 h, 3 uL of Dye Loading Buffer was transferred to the assay plate by a Flying Reagent Dispenser. The assay plates were incubated at 37 C for 1h. For agonist mode, 23 nL of compounds dissolved in DMSO, positive controls or DMSO only was transferred to the assay plate by a pin tool. […] Each test compound was measured at 15 concentrations in three independent runs.
(In qHTS, concentration-response curves come from the screen itself.)
Consider `CN(N=O)c1ccc([N+](=O)[O-])cc1`, for which the “activation” value is -0.869% (inactive).
On the same count and under the same terms, as for `CCC1(CC)C(=O)N=C(O)NC1=O`, the figure is -0.0039% (inactive); as for `N#Cc1cc(I)c(O)c(I)c1`, 1.96% (inactive).
Turning to `COP(N)(=S)Oc1ccccc1C(=O)OC(C)C` (stereo not given), the “activation” value was -0.0432% (inactive).
`COc1cccc(C(=O)CCN[C@@H](C)[C@H](O)c2ccccc2)c1`: the “activation” value is -0.0938% [at 35.3 µM] (inactive).
For the compound `C#CCC1=C(C)C(OC(=O)C2C(C=C(C)C)C2(C)C)CC1=O` (stereo not given), the “activation” value is 1.46% (inactive).
On the same count and under the same terms, next, `COc1ccc2c(c1OC)C(=O)O[C@H]2[C@@H]1c2cc3c(cc2CCN1C)OCO3`: -0.794% [at 35.3 µM] (inactive).
Consider `NS(=O)(=O)C(F)(F)C(F)(F)C(F)(F)C(F)(F)C(F)(F)C(F)(F)C(F)(F)C(F)(F)F`, for which the Potency is 0.0022 µM (active).
For `COC(=O)N(OC)c1ccccc1COc1ccn(-c2ccc(Cl)cc2)n1`, the “activation” value was -0.572% (inactive).
The same measure, in the same setting: next, `CCNC(=O)[C@@H]1CCCN1C(=O)[C@H](CCCN=C(N)N)NC(=O)[C@H](CC(C)C)NC(=O)CNC(=O)[C@H](Cc1ccc(O)cc1)NC(=O)[C@H](CO)NC(=O)[C@H](Cc1c[nH]c2ccccc12)NC(=O)[C@H](Cc1cnc[nH]1)NC(=O)[C@@H]1CCC(=O)N1` ([pGlu]HWSYGLRP-NHEt): -0.202% [at 35.3 µM] (inactive).
Regarding `CC1(C)CC/C(=C/c2ccc(Cl)cc2)C1(O)Cn1cncn1` (stereo not given), the “activation” value is 8.89% (inactive).
Still for that read-out and setting: next, `Clc1ccccc1`: -0.348% (inactive); `C=COC(C)=O`: 1.01% (inactive).
On the same count and under the same terms, next, `CC(Cc1ccccc1)NCCn1cnc2c1c(=O)n(C)c(=O)n2C` (stereo not given): -0.315% (inactive); `C1=CCC=C1`: 0.614% (inactive); `CC(C)(C#N)C(C)(C)C#N`: -1.01% (inactive).
Still for that read-out and setting: as for `O=[N+]([O-])c1ccc(F)c([N+](=O)[O-])c1`, the figure is 5.84% (inactive).
Take `CNC(=O)Oc1ccc(N(C)C)c(C)c1`: the “activation” value is -2.19% (inactive).
On the same count and under the same terms, as for `CCc1cc2c(s1)-n1c(C)nnc1CN=C2c1ccccc1Cl`, the figure is -0.569% [at 35.3 µM] (inactive); as for `ClSC(Cl)(Cl)Cl`, 3.82% (inactive).
Same read-out and setting: next, `O=C1C(=O)c2cccc3cccc1c23`: 0.0679% (inactive).
Take `CC(O)C(=O)[O][Hg][c]1ccccc1` (stereo not given): the Potency is 54.9 µM (active).
`SCc1ccccc1`: the “activation” value was -0.376% (inactive).
Same read-out and setting: next, `COP(=O)(OC)Oc1ccc([N+](=O)[O-])cc1`: 0.0244% (inactive).
Same read-out and setting: next, `Nc1ccc([N+](=O)[O-])cc1[N+](=O)[O-]`: -0.183% (inactive).
Same read-out and setting: as for `O=C1c2ccccc2C(=O)C1C(=O)C(c1ccccc1)c1ccc(Cl)cc1` (stereo not given), the figure is 14.3% (inactive); as for `ClC=C(Cl)Cl`, 0.0175% (inactive); as for `Nc1ccc(Cc2ccc(N)c(Cl)c2)cc1Cl`, 4.96% (inactive).
Take `c1ccc2c(c1)CCNC2`: the “activation” value is -0.313% (inactive).
Still for that read-out and setting: next, `[O]=[Cd]`: 0.231% (inactive); `Oc1cccc(-c2ccccc2)c1`: 2.44% (inactive).
As for `CC(Cc1ccc2c(c1)OCO2)NO` (stereo not given), the “activation” value is -0.317% (inactive).
Take `CC(C)=CC1C(C(=O)OC(C#N)c2cccc(Oc3ccccc3)c2)C1(C)C` (stereo not given): the “activation” value is -0.145% (inactive).
On the same count and under the same terms, next, `ClC1=C(Cl)[C@]2(Cl)[C@@H]3[C@@H](Cl)[C@H]4O[C@H]4[C@@H]3C1(Cl)C2(Cl)Cl`: 0.133% (inactive); `O=C1CN=C(c2ccccc2)c2cc(Cl)ccc2N1CC1CC1`: -0.159% (inactive).
Turning to `CC[C@H](O)C(C[C@H](C)N(C)C)(c1ccccc1)c1ccccc1`, the “activation” value was 0.0813% (inactive).
For `CCCCCCCCCCCCN=C(N)N`, the activation was -0.462% [at 2.72 µM] (inactive).
For the compound `BrC(Br)C(Br)(Br)Br`, the “activation” value was 1.65% (inactive).
The same measure, in the same setting: next, `CC(C)(C)c1cc([N+](=O)[O-])cc([N+](=O)[O-])c1O`: 7.92% (inactive); `COC(C)(C)CCC[C@H](C)C/C=C/C(C)=C/C(=O)OC(C)C`: 2.71% (inactive).
